Laboratory results from PubChem BioAssay AID1159580 (chemical genetic matrix, 2015).
Where “and” joins values, the source holds several entries; their conditions need not be identical. Equal entries are not always repeated. Out of some 5,500 compounds screened, about 2,000 (36%) were called active. Another 18% or so got no clear call; they are omitted. No stated cut-off is given here; in the data, active means normalized growth mostly below about 0.91 (no sharp cut-off); inconclusive means no clear call, values can overlap the other calls; inactive means mostly above about 0.92. The list shows a part of the results.

Test: chemical genetic growth profiling, strain panel (AID 1159580);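 further: tested at 20 µM; growth read once vehicle control cultures reached saturation at 30 °C; 1 = growth at the plate median or of vehicle wells; lower values mean less growth of the strain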
Details: S. cerevisiae deletion strains, growth OD

Measured: normalized growth

CC(=O)OCC[C@H](C)CCC=C(C)C
inactive: locus YAL013W, strain DEP1, hits give low values 1 | locus YAL021C, strain ccr4, hits give low values 0.993 | locus YAL026C, strain drs2, hits give low values 0.993 | locus YAL030W, strain snc1, hits give low values 0.989 | locus YBL061C, strain skt5, hits give low values 0.992 | locus YBR009C, strain hhf1, hits give low values 1.06 | locus YBR021W, strain FUR4, hits give low values 0.991 | locus YBR023C, strain chs3, hits give low values 0.995 | locus YBR171W, strain sec66, hits give low values 0.983 | locus YBR229C, strain ROT2, hits give low values 1.01 | locus YBR231C, strain swc5, hits give low values 0.986 | locus YBR279W, strain paf1, hits give low values 0.997 | locus YCL011C, strain gbp2, hits give low values 1.01 | locus YCL016C, strain dcc1, hits give low values 0.994 | locus YCL029C, strain bik1, hits give low values 1.03 | locus YCL061C, strain MRC1, hits give low values 1 | locus YCL069W, strain vba3, hits give low values 0.989 | locus YCR088W, strain abp1, hits give low values 0.989 | locus YDL005C, strain med2, hits give low values 0.978 | locus YDL035C, strain GPR1, hits give low values 1.02 | locus YDL040C, strain nat1, hits give low values 0.993 | locus YDL074C, strain BRE1, hits give low values 1.05 | locus YDL101C, strain DUN1, hits give low values 1.01 | locus YDL185W, strain tfp1, hits give low values 1.02 | locus YDL192W, strain arf1, hits give low values 1.04 | locus YDR001C, strain nth1, hits give low values 0.998 | locus YDR069C, strain doa4, hits give low values 0.991 | locus YDR101C, strain arx1, hits give low values 1.03 | locus YDR137W, strain rgp1, hits give low values 0.974 | locus YDR150W, strain NUM1, hits give low values 1.01 | locus YDR159W, strain sac3, hits give low values 1.02 | locus YDR162C, strain NBP2, hits give low values 1.01 | locus YDR195W, strain ref2 0.949 | locus YDR297W, strain sur2, hits give low values 1.01 | locus YDR318W, strain mcm21, hits give low values 1.02 | locus YDR334W, strain swr1, hits give low values 0.998 | locus YDR335W, strain msn5, hits give low values 0.992 | locus YDR388W, hits give low values 1.02 | locus YDR392W, strain spt3, hits give low values 0.966 | locus YDR502C, strain sam2, hits give low values 1.01 | locus YEL003W, strain gim4, hits give low values 1 | locus YEL037C, strain rad23, hits give low values 0.995 | locus YEL061C, strain CIN8 (second series), hits give low values 1.03 | locus YEL061C, strain CIN8, hits give low values 1.01 | locus YER015W, strain faa2, hits give low values 0.993 | locus YER016W, strain bim1, hits give low values 0.962 | locus YER110C, hits give low values 1.03 | locus YER111C, strain swi4, hits give low values 0.992 | locus YER155C, strain BEM2 (second series), hits give low values 0.973 | locus YER155C, strain BEM2, hits give low values 0.988 | locus YER167W, strain BCK2, hits give low values 1.01 | locus YFR010W, strain ubp6, hits give low values 1.01 | locus YGL078C, strain dbp3, hits give low values 1.01 | locus YGL086W, strain mad1, hits give low values 1.01 | locus YGL167C, strain pmr1, hits give low values 0.99 | locus YGL173C, strain kem1, hits give low values 0.986 | locus YGL227W, strain vid30, hits give low values 0.987 | locus YGL240W, strain doc1, hits give low values 0.978 | locus YGL248W, strain PDE1, hits give low values 1.02 | locus YGL253W, strain hxk2, hits give low values 0.997 | locus YGR135W, strain pre9, hits give low values 1.06 | locus YGR252W, strain gcn5, hits give low values 1.06 | locus YHR013C, strain ard1, hits give low values 0.967 | locus YHR027C, strain rpn1, hits give low values 0.99 | locus YHR030C, strain SLT2, hits give low values 1 and 1.01 | locus YHR079C, strain IRE1 (second series), hits give low values 1.02 | locus YHR079C, strain IRE1, hits give low values 1.01 | locus YHR094C, strain hxt1, hits give low values 1.02 | locus YHR129C, strain ARP1, hits give low values 0.999 | locus YHR142W, strain chs7, hits give low values 0.988 | locus YHR200W, strain rpn10, hits give low values 1.03 | locus YIL066C, strain RNR3, hits give low values 1.01 | locus YIL073C, strain SPO22, hits give low values 1.1 | locus YIL125W, strain kgd1, hits give low values 1.01 | locus YIR030C, strain dcg1, hits give low values 1.02 | locus YJL092W, strain hpr5, hits give low values 0.999 | locus YJL095W, strain BCK1 (second series), hits give low values 0.99 | locus YJL095W, strain BCK1, hits give low values 1.02 | locus YJL115W, strain asf1, hits give low values 0.991 | locus YJL129C, strain trk1, hits give low values 0.968 | locus YJL134W, strain LCB3, hits give low values 1.01 | locus YJL154C, strain vps35, hits give low values 0.981 | locus YJL164C, strain tpk1, hits give low values 1.02 | locus YJL166W, strain qcr8, hits give low values 0.96 | locus YJL168C, strain set2, hits give low values 1.02 | locus YJL187C, strain SWE1 (second series), hits give low values 1.02 | locus YJL187C, strain SWE1, hits give low values 0.982
